Assay results published in PubChem BioAssay (Tox21).
Where “and” joins values, the source holds several entries; their conditions need not be identical. Equal entries are not always repeated. Results filed as inconclusive are left out. Entries that show only a call come without a potency. Where a structure was tested more than once in an assay, its records may differ in their call. Calls of active or inactive are those of the source. Unless noted, calls follow the shape of the dose curve; as a rule, active = well fitted curve in the direction sought with a large enough effect in the repeat runs; inconclusive = weak or mixed curves; inactive = no such curve, though single readings can be large; an effect the other way counts as inactive or inconclusive.

How the values were obtained:
[1] = qHTS assay for small molecules that induce genotoxicity in human embryonic kidney cells expressing luciferase-tagged ATAD5 (AID 651632); also: nearly all actives have a fitted effect of over 15% in size
Method in brief: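 Genotoxicity read-out via ATAD5-luciferase: HEK293T cells, 16 hr compound incubation at 37C, Amplite detection.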

[2] = qHTS assay for small molecule disruptors of the mitochondrial membrane potential - cell viability (AID 720634; calls by dose curve;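 also: human HepG2 liver cancer cells; series mostly up to about 83 µM; nearly all actives have a fitted effect of over 20% in size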)
Method in brief: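 Human hepatoma HepG2 cells were treated for 1 hr with test chemicals, then given m-MPI dye and CellTiter-Glo. Cell viability reflects luminescence proportional to cellular ATP.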

[3] = qHTS assay for small molecule disruptors of the mitochondrial membrane potential (AID 720635); also: potency is read from the fitted curve at half-maximal effect
Method in brief: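 Mitochondrial membrane potential tracked with Mito-MPS dye, red aggregates (ex 540/em 590 nm) against green monomers (ex 490/em 535 nm). Compound treatment 1 hr at 37C, dye 30 min in HepG2.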

[4] = qHTS assay to test for compound auto fluorescence at 535 nm (green) in HepG2 cells (AID 720675)
[5] = qHTS assay to test for compound auto fluorescence at 535 nm (green) in HEK293 cells (AID 720680)
[6] = qHTS assay to identify small molecule antagonists of the thyroid receptor (TR) signaling pathway (AID 743065); also: nearly all actives have a fitted effect of over 55% in size; also: potency is read from the fitted curve at half-maximal effect
Method in brief: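 Antagonism measured as loss of luciferase signal in GH3 cells stably carrying a TRE-luciferase reporter, co-treated with compound and T3 (1 nM final) for 23.5 h at 37 C. Viability was read in the same well by CellTiter-Fluor.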

[7] = system: thyroid hormone receptor (rat, GH3 cells); test: qHTS assay to identify small molecule agonists of the thyroid receptor (TR) signaling pathway (AID 743066; calls by dose curve)
[8] = molecular target: Estrogen receptor (Homo sapiens) (UniProt P03372); test: qHTS assay to identify small molecule antagonists of the estrogen receptor alpha (ER-alpha) signaling pathway (AID 743069; active = well fitted curve in the direction sought with a large enough effect in the signal ratio in the repeat runs, not every such curve was filed as active; the % refers to the signal ratio)
Method in brief: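 ER-alpha-UAS-bla GripTite HEK293 line; 2% charcoal-stripped FBS overnight; plated, 4 hr 37C/5% CO2; cpd in DMSO + 17beta-estradiol, 18 hr 37C; LiveBLAzer B/G FRET substrate 2 hr RT; fluorescence intensity.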

[9] = molecular target: Estrogen receptor (Homo sapiens) (UniProt P03372); test: qHTS assay to identify small molecule agonists of the estrogen receptor alpha (ER-alpha) signaling pathway (AID 743075; calls by dose curve;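 also: HEK293 GripTite cells with ER-alpha and UAS-driven beta-lactamase reporter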; also: potency is read from the fitted curve at half-maximal effect)
[10] = molecular target: Estrogen receptor (Homo sapiens) (UniProt P03372); test: qHTS assay to identify small molecule agonists of the estrogen receptor alpha (ER-alpha) signaling pathway using the BG1 cell line (AID 743079); also: nearly all actives have a fitted effect of over 20% in size; also: potency is read from the fitted curve at half-maximal effect
[11] = qHTS assay to identify small molecule antagonists of the estrogen receptor alpha (ER-alpha) signaling pathway using the BG1 cell line (AID 743080; calls by dose curve;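 also: BG1 cells stimulated with 17beta-estradiol alongside compound; series mostly up to about 70 µM; nearly all actives have a fitted effect of over 25% in size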)
Method in brief: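 Luciferase inhibition measured with ONE-Glo after 30 min at RT in BG1Luc4E2 cells given test compounds and 17beta-estradiol for 21.5 h at 37 C; CellTiter-Fluor viability read in the same wells beforehand.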

[12] = qHTS assay to identify small molecule antagonists of the estrogen receptor alpha (ER-alpha) signaling pathway using the BG1 cell line - cell viability counter screen (AID 743081);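 also: compound given together with 17beta-estradiol as the ER stimulus; series mostly up to about 70 µM; nearly all actives have a fitted effect of over 45% in size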
[13] = molecular target: Aryl hydrocarbon receptor (Homo sapiens) (UniProt P35869); test: qHTS assay to identify small molecule that activate the aryl hydrocarbon receptor (AhR) signaling pathway (AID 743085); also: nearly all actives have a fitted effect of over 15% in size; also: potency is read from the fitted curve at half-maximal effect;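 as to activation: HG2L7.5c1 human HepG2 liver cells with stably integrated DRE-driven firefly reporter; series mostly up to about 70 µM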
Method in brief: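 24 h compound exposure, 37C, HepG2-derived HG2L7.5c1 cells with DRE-responsive luciferase. Readouts: fluorescence viability, then luminescence at room temperature after 30 min.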

[14] = molecular target: Peroxisome proliferator-activated receptor gamma (Homo sapiens) (UniProt P37231); test: qHTS assay to identify small molecule agonists of the peroxisome proliferator-activated receptor gamma (PPARg) signaling pathway (AID 743094; active = well fitted activation curve with a large enough effect in the signal ratio in the repeat runs, not every such curve was filed as active; the % refers to the signal ratio)
Method in brief: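 Stably transfected HEK293H cells (GeneBLAzer PPARg UAS-bla) were incubated with test substances for 17 h at 37C after a 5 h pre-incubation; beta-lactamase activity was then detected by FRET substrate fluorescence.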

[15] = qHTS assay for identifying genotoxic compounds that show differential cytotoxicity against isogenic chicken DT40 cell lines with known DNA damage response pathways - Rev3 mutant cell line (AID 743014); also: nearly all actives have a fitted effect of over 55% in size; also: potency is read from the fitted curve at half-maximal effect
[16] = qHTS assay to identify small molecule antagonists of the thyroid receptor (TR) signaling pathway - cell viability counter screen (AID 743064); also: nearly all actives have a fitted effect of over 50% in size
Method in brief: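 Compounds were tested on GH3.TRE-Luc cells in the presence of T3 at 1 nM final. Following 23.5 h at 37 °C, cell viability was quantified by CellTiter-Fluor.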

[17] = molecular target: Glucocorticoid receptor (Homo sapiens) (UniProt P04150); test: qHTS assay to identify small molecule agonists of the glucocorticoid receptor (GR) signaling pathway (AID 720691; active = well fitted activation curve with a large enough effect in the signal ratio in the repeat runs, not every such curve was filed as active; the % refers to the signal ratio)
Method in brief: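 Beta-lactamase reporter activity, read as fluorescence intensity, was measured in GR-bla HeLa cells exposed to compounds for 18 h at 37 C and then loaded with LiveBLAzer B/G FRET substrate for 2 h at room temperature.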

[18] = qHTS assay for identifying genotoxic compounds that show differential cytotoxicity against isogenic chicken DT40 cell lines with known DNA damage response pathways - wild type cell line (AID 743012); also: nearly all actives have a fitted effect of over 60% in size; also: potency is read from the fitted curve at half-maximal effect
Method in brief: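 Quantitative HTS on parental DT40 cells: 40 h compound treatment at 37 C/5% CO2, with viability then determined by CellTiter-Glo luminescence. Values serve as the DNA repair-proficient reference for differential cytotoxicity.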

[19] = qHTS assay for identifying genotoxic compounds that show differential cytotoxicity against isogenic chicken DT40 cell lines with known DNA damage response pathways - Rad54/Ku70 mutant cell line (AID 743015); also: nearly all actives have a fitted effect of over 60% in size; also: potency is read from the fitted curve at half-maximal effect
[20] = qHTS assay for small molecule agonists of the p53 signaling pathway (AID 651631; calls by dose curve; also: nearly all actives have a fitted effect of over 15% in size; also: potency is read from the fitted curve at half-maximal effect)
Method in brief: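 Quantitative high-throughput format: 4,000 p53RE-bla HCT-116 cells/well, 5 h pre-incubation, 16 h compound exposure at 37 °C, 2 h room-temperature substrate step, fluorescence intensity measured.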

Glucocorticoid receptor (Homo sapiens), sequence (P04150 whole entry, looked up): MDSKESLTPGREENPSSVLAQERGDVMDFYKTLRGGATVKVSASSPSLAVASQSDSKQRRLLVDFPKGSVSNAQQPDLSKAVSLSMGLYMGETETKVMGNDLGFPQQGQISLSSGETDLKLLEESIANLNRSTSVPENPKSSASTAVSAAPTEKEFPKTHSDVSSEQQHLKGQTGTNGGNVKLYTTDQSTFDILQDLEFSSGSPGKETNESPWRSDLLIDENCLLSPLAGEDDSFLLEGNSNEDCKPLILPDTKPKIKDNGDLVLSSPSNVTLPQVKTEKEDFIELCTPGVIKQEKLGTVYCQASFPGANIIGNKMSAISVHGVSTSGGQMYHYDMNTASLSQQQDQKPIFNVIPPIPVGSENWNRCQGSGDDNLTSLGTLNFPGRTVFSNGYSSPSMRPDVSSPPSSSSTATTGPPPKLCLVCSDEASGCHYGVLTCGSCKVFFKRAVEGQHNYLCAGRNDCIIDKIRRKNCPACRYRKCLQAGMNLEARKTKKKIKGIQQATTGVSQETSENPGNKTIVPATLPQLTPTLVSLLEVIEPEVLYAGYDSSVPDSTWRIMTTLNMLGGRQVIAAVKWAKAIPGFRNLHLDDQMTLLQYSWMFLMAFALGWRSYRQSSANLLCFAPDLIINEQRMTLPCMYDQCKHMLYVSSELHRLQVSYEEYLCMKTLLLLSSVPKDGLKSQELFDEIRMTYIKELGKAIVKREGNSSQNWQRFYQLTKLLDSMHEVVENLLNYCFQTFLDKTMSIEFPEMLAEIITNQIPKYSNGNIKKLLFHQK
Aryl hydrocarbon receptor (Homo sapiens), sequence (P35869 whole entry, looked up): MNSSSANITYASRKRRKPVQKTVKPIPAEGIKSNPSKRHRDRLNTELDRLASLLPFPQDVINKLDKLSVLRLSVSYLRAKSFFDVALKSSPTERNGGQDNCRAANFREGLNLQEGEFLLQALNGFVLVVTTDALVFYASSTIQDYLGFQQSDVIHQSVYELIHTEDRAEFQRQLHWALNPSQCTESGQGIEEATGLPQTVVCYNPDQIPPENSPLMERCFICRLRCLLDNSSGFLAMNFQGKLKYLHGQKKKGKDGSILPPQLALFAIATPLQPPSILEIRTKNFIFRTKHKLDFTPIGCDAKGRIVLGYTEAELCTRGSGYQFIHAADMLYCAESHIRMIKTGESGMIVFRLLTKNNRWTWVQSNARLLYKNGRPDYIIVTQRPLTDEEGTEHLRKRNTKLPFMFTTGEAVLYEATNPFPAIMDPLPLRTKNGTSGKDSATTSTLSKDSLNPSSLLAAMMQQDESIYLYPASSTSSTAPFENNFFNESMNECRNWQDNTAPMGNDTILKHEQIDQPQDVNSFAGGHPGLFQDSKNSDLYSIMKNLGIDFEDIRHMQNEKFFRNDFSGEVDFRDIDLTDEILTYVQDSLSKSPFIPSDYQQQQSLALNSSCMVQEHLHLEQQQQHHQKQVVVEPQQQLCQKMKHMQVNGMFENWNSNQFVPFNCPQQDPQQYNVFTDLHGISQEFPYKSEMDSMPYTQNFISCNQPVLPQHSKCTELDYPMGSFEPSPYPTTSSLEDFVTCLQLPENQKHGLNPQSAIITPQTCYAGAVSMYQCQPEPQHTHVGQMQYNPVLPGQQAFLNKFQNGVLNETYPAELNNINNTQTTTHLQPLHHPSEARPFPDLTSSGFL
Estrogen receptor (Homo sapiens), sequence (P03372 whole entry, looked up): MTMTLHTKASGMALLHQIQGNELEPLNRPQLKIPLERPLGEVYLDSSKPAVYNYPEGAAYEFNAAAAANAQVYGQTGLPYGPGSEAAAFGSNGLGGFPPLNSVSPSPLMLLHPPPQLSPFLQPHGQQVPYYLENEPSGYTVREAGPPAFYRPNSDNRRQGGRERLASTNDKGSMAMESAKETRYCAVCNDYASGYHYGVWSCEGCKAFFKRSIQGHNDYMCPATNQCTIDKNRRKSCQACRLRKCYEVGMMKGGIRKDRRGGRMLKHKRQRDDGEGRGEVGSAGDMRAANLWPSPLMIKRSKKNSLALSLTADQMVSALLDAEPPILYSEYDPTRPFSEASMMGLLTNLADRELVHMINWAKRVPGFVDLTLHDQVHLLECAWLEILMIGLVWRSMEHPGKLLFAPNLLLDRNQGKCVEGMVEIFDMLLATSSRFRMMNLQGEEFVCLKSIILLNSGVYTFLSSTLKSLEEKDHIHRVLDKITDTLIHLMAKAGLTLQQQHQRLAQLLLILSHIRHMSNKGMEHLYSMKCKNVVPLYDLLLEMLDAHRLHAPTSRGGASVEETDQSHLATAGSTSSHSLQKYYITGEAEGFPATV
Peroxisome proliferator-activated receptor gamma (Homo sapiens), sequence (P37231 whole entry, looked up): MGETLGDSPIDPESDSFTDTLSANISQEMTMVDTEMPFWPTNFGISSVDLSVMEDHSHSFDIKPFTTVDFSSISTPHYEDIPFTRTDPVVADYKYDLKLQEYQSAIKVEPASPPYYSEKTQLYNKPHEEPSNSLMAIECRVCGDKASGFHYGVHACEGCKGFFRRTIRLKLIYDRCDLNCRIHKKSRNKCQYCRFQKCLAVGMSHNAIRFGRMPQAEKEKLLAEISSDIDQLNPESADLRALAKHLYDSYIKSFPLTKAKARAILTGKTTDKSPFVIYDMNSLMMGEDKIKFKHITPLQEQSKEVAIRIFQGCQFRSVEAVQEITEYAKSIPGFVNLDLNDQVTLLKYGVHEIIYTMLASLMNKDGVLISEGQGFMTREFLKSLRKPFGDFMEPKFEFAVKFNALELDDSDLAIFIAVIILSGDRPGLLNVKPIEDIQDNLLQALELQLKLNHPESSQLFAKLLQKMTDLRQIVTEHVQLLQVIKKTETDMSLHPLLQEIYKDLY

Row | Compound | Potency [1] | Potency [2] | Potency [3] | Potency [4] | Potency [5] | Potency [6] | Potency [7] | Potency [8] | Potency [9] | Potency [10] | Potency [11] | Potency [12] | Potency [13] | Potency [14] | Potency [15] | Potency [16] | Potency [17] | Potency [18] | Potency [19] | Potency [20]
1 | O=C(NC(=O)c1c(F)cccc1F)Nc1ccc(Cl)c(Oc2ncc(C(F)(F)F)cc2Cl)c1 | inactive | inactive | 2.98 µM (active) | inactive | inactive | inactive | inactive | inactive | inactive | inactive | inactive | inactive | inactive | inactive | – | – | – | – | – | –
2 | O=C(OCCN1CCCCC1)C(O)(c1ccccc1)c1ccccc1 | inactive | inactive | – | – | inactive | inactive | inactive | inactive | inactive | inactive | inactive | inactive | inactive | inactive | inactive | inactive | – | – | – | –
3 | CCCCC[C@@H](O)C1C(=O)OC(C)[C@H](O)/C=C/C=C/C=C/C=C/C=C(\C)C(O)C(O)C(O)C[C@H](O)C[C@H](O)C[C@H](O)C[C@H](O)C[C@@H]1O (some centres not stated) | inactive | – | inactive | inactive | inactive | inactive | inactive | inactive | inactive | inactive | inactive | inactive | inactive | inactive | inactive | inactive | inactive | inactive | inactive | –
4 | C[C@]12CC[C@H](O)C[C@H]1CC[C@@H]1[C@@H]2CC[C@]2(C)[C@@H](c3ccc(=O)oc3)C[C@H]3O[C@]132 | inactive | inactive | 2.66 µM (active) | inactive | inactive | – | inactive | – | inactive | 0.944 µM (active) | – | inactive | inactive | – | 13.3 µM (active) | inactive | – | – | – | –
5 | CC(=O)O[C@H]1C[C@H](O[C@H]2[C@@H](O)C[C@H](O[C@H]3[C@@H](O)C[C@H](OC4CC[C@@]5(C)[C@H](CC[C@@H]6[C@@H]5CC[C@]5(C)[C@@H](C7=CC(=O)OC7)CC[C@]65O)C4)O[C@@H]3C)O[C@@H]2C)O[C@H](C)[C@H]1O[C@@H]1O[C@H](CO)[C@@H](O)[C@H](O)[C@H]1O (some centres not stated) | inactive | inactive | 0.393 µM (active) | inactive | – | inactive | inactive | – | inactive | – | – | inactive | inactive | – | 0.473 µM (active) | inactive | – | 0.473 µM (active) | 0.596 µM (active) | –
6 | CCC(N)Cc1c[nH]c2ccccc12 (configuration not stated) | inactive | inactive | 21.1 µM (active) | inactive | – | inactive | inactive | – | – | – | inactive | – | inactive and 30.7 µM (active) | inactive | inactive | inactive | – | inactive and 68.8 µM (active) | – | –
7 | CC(=O)[C@H]1CC[C@H]2[C@@H]3CC[C@@H]4C[C@H](O)CC[C@]4(C)[C@H]3CC[C@]12C | – | inactive | – | inactive | inactive | 13.3 µM (active) | inactive | inactive | 26.8 µM [activator] (active) | 29.8 µM (active) | – | inactive | – | – | – | – | – | inactive | inactive | inactive
8 | CCc1cc(OC)c(C[C@@H](C)N)cc1OC | inactive | inactive | – | inactive | – | 56.7 µM (active) | inactive | – | – | – | – | – | – | – | 63.6 µM (active) | – | inactive | 56.7 µM (active) | 71.4 µM (active) | inactive
9 | O=C(O)CCCO | – | inactive | inactive | inactive | inactive | inactive | inactive | – | – | – | – | inactive | inactive | – | inactive | inactive | inactive | inactive | inactive | inactive
10 | O=c1ccc2cc(O[C@@H]3O[C@H](CO)[C@@H](O)[C@H](O)[C@H]3O)c(O)cc2o1 | – | inactive | inactive | – | – | inactive | inactive | – | – | inactive | inactive | – | – | – | inactive | – | – | inactive | inactive | 7.17 µM (active)
11 | C/C=C(\CC)C(=O)NC(N)=O | inactive | inactive | inactive | inactive | – | inactive | inactive | inactive | inactive | 29.8 µM (active) | inactive | inactive | inactive | inactive | inactive | inactive | inactive | inactive | – | inactive
12 | COc1ccc(OC)c(C[C@H](C)N)c1 | inactive | inactive | inactive | inactive | – | – | – | – | inactive | inactive | inactive | inactive | inactive | – | inactive | inactive | – | – | inactive | –
13 | O=P1(N(CCCl)CCCl)NC(OO)CCO1 (configuration not stated) | inactive | inactive | inactive | inactive | inactive | inactive | inactive | inactive | inactive | inactive | inactive | inactive | inactive | inactive | 13.3 µM (active) | inactive | – | inactive | – | –
14 | C[C@@H]1[C@@H]2Cc3ccc(O)cc3[C@@]1(C)CCN2CC1CC1 | inactive | – | inactive | inactive | inactive | inactive | inactive | – | – | – | – | inactive | – | inactive | inactive | inactive | inactive | inactive | – | –
15 | C=CCC1(C(C)CCC)C(=O)N=C(S)NC1=O (configuration not stated) | inactive | inactive | inactive | inactive | inactive | inactive | inactive | inactive | inactive | inactive | inactive | inactive | inactive | – | inactive | inactive | inactive | inactive | – | inactive
16 | C=C[C@H]1CN2CC[C@H]1C[C@H]2[C@H](OC(=O)OCC)c1ccnc2ccc(OC)cc12 | inactive | inactive | – | inactive | inactive | inactive | inactive | – | – | – | – | inactive | – | inactive | – | – | inactive | – | inactive | inactive
17 | Cc1cc(C)cc(C(=O)OC2C[C@H]3CC[C@@H](C2)N3C)c1 (some centres not stated) | inactive | inactive | – | inactive | inactive | 18.8 µM (active) | inactive | inactive | inactive | inactive | inactive | inactive | – | – | 1.88 µM (active) | – | inactive | 2.98 µM (active) | 5.31 µM (active) | –
